In all, about 33,000 sequences were measured (“E-score (-0.5 to 0.5)”: median about -0.054, highest 2% from about 0.39 on). This excerpt belongs to a sample that is enriched for the highest values.
Target: Ylr278c (UniProt Q05854)
Experiment: PBM E-score (8-mer binding enrichment) (E-score (-0.5 to 0.5)); higher = stronger / more preferred TF binding
Settings: protein concentration: 200 nM; construct: GST-DNA-binding domain
Protocol: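 Universal 'all 10-mer' protein binding microarrays (Agilent AMADID 015681) probed with GST-tagged S. cerevisiae TFs (full-length or DBD) made by in vitro transcription/translation (PURExpress), about 100-200 nM. Bound TF was detected with fluorescent anti-GST. Each ungapped 8-mer (which stands for itself and its reverse complement) is scored by the PBM enrichment score (E-score), a modified Wilcoxon-Mann-Whitney statistic from -0.5 to +0.5, computed with the Universal PBM Analysis Suite. Scale: above 0.35 generally sequence-specific binding.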

Chain of UniProt Q05854 (Q05854 whole entry): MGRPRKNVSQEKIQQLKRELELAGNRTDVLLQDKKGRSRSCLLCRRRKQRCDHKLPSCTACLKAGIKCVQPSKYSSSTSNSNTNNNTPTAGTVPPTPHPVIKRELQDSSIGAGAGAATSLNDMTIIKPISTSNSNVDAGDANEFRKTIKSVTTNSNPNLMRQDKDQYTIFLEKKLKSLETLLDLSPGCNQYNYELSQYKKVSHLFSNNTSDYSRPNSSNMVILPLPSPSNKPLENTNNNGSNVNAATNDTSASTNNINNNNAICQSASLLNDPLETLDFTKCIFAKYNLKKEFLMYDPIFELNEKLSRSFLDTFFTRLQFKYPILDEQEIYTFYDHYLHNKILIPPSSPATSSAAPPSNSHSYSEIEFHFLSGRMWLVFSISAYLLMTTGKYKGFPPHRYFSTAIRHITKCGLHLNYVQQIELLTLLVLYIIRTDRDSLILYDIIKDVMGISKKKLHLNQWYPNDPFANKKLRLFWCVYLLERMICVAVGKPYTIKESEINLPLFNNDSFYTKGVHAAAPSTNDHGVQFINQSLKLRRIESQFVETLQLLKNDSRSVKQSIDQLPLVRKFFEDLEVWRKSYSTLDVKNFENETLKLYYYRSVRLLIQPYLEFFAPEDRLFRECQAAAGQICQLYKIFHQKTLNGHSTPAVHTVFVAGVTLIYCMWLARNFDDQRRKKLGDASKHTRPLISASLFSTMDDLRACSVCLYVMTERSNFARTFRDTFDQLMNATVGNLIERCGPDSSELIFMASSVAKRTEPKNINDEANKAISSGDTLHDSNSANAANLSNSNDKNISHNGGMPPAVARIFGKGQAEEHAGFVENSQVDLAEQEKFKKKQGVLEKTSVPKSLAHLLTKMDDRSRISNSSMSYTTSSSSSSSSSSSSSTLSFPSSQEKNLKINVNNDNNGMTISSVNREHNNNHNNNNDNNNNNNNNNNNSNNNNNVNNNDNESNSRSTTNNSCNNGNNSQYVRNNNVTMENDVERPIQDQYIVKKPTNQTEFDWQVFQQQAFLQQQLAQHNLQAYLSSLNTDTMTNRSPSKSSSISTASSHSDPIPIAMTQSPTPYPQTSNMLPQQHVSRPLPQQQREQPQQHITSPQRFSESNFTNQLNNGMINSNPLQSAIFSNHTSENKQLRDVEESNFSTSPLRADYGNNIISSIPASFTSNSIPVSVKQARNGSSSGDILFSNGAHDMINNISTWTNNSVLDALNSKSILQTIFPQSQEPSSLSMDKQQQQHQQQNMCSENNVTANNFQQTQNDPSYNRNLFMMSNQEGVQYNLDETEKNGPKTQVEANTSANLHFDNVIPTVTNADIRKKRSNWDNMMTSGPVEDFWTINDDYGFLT

Sequence	PBM E-score
GATCGGGA	0.227
CGTCCGGA	0.43
CCGTCGGC	0.366
CCGGATCC	0.42
GTGTCGCA	0.00208
AAACTTGC	-0.0141
ACAATCGA	-0.178
ATGTCCGG	0.468
AGGAGAGC	-0.275
CCGCGCCA	0.182
AATGGGTG	-0.0286
GTGGGAAC	-0.189
GGGAGAAC	-0.0233
ACTCGGAA	0.398
GTCACCCA	-0.109
GACGCGGC	0.079
CCGCTCCC	0.191
ATCCGCAC	0.299
CGCGTGGC	-0.00486
CGAATGGA	-0.121
CAGGGCGC	0.0102
CGGCCGGA	0.424
GCTCCGCA	0.377
GCTAAGAA	-0.0627
AATCGGGA	0.231

Sequence	PBM E-score
CAGTGGCA	-0.225
ATTTCGGA	0.45
CGGACGGA	0.397
CTAAACAC	-0.033
CTCGGAAA	0.374
GCACCGGA	0.429
AAATCCGT	0.362
CGAAAGTA	0.00237
ATCAAGAC	-0.00757
ATCCGGGG	0.414
AAGTCCAT	-0.0494
CTACTTTC	-0.0554
CCGGACCA	0.369
CCGGGATA	0.395
TCCGAAAA	0.431
CACCGATA	0.194
GCTCCGTA	0.405
ACAAAAGG	0.0804
CCCGCGGG	0.363
AGGAATTA	0.0107
ACTGTTCA	-0.122
GACTCCAC	-0.0152
ATCTGACG	-0.134
GTCGGACA	0.386
CGGACATC	0.421

Sequence	PBM E-score
GCTGGGCA	-0.184
CTTACCTC	-0.0434
CGGCGCCA	0.214
CAACGGCG	0.207
CATCGGAA	0.396
GGCCGGAC	0.419
TATACCAA	-0.101
TACGAGTA	-0.0577
AGGAGAGA	-0.136
AATTGCAC	-0.054
CGACTCAA	0.0186
TCCGGCGA	0.437
AAACTCCT	0.23
AGGCGCCG	0.206
ATCGGCGC	0.326
CTTGCAAA	0.034
CAAGATCC	0.167
AGACGGAT	0.176
CGTATGCC	0.107
AATGTCCA	-0.115
CGGACAAC	0.389
AGGCCGGA	0.419
AGAACGGA	0.256
ACACCAAC	-0.126
CCGCCCCC	0.168

Sequence	PBM E-score
CGCAATTA	0.23
GTGGCCTA	-0.135
CCGCGCGG	0.433
GGTCCGTA	0.304
TGTCCAAA	-0.0727
CCAGGCAC	-0.0214
GTCCGCAC	0.308
CCCATCTC	0.0175
CGTCCGAC	0.243
AGCGACTC	-0.142
AAAATCCC	0.263
CCAGATGG	-0.0985
ACCACTTA	-0.0492
AAACGGAC	0.197
TGCTCCCA	-0.175
AGAGTCCG	0.347
ATACGGAC	0.242
AGGCGGAC	0.386
AAACAGCA	0.0669
GTCGGAAC	0.413
GGGAGCAC	0.0245
ACGGAGTC	0.398
CGCGGATC	0.272
GTGCTAGA	-0.277
ACTCCAAA	-0.118

Sequence	PBM E-score
TCCGATAA	0.428
ACCGACAA	0.199
CGCCGCCC	0.284
CCGATTTC	0.303
AGTCGGAT	0.282
ATTCCAAG	-0.077
CTGGAGAA	-0.141
ATATGATA	0.0821
CACGGACA	0.317
AATATCCC	0.211
AATATGAA	0.0372
AGCTAGTA	-0.114
GACTCCTC	-0.135
GGAGAATA	0.189
ACGCTCTG	-0.251
AGTGTTAT	-0.0541
CGAACGGA	0.312
GACGGACA	0.328
CGGTCCGC	0.38
ACCAAGAT	-0.0275
CCGGACAG	0.357
CTTCCGTA	0.215
AGCTTAAG	-0.229
CATAGGAG	-0.136
CACTCCCA	-0.106

Sequence	PBM E-score
CTCCGGGC	0.448
CCCCGGTA	0.329
CCGCGCGA	0.216
AGCTGGTG	-0.109
GGAGCGGA	0.396
ACAAACTC	0.155
AGACCGAT	0.163
ATGAGGAG	-0.132
AGGAGCTC	-0.122
AGTTCCGA	0.43
AACTCCTC	0.0657
CCCCTCAG	-0.124
ATAAGACC	0.0726
GAGGAGAC	-0.0694
ATGTCTAC	-0.1
AATATCGG	0.395
CGCTTTTA	0.129
GTCAGGAC	-0.266
ATAAGTTA	-0.103
ATTGGACG	-0.00534
CGGGAGCA	0.108
GGGAATTA	0.143
CGCTCGGA	0.408
CTGGAAAA	-0.00229
TATTCGGA	0.408

Sequence	PBM E-score
CATGAAGG	-0.145
GACCTCAA	-0.226
GTTGTGTA	-0.159
ACGGAGTA	0.452
ATCTCCGC	0.47
CGGAGACC	0.406
CGGGCTGC	0.118
AGCGGAAG	0.305
CGGATTAG	0.299
CTTTCCGC	0.332
ATCCCTAA	-0.254
GACAATGC	0.0317
CGGAGTCC	0.464
CGTCGTAG	0.00558
AGTTCGGA	0.391
GATCGGTA	0.265
AATTCCGT	0.441
CATCCGGC	0.354
ACCCCGAC	0.39
GCGGCGAA	0.378
ATCCAAGG	0.0179
ACGCCGTC	0.276
CACCGAAA	0.184
GCCAGTTA	-0.0644
GGGACCGA	0.164

— the supplement of paper PMC3334620
